# Data from PubChem BioAssay (EPA / NIEHS).
# Inconclusive results are not listed. Activity calls are given as the source filed them. Rule for the calls: active = hit-call score of the fitted dose curve at least 0.9, where 1 is the maximum; inconclusive = response in the unintended direction; inactive = score below 0.9.
# Molecular target: human Caspase 8 (CASP8), CASP8 (gene 841) (UniProt Q14790)
# Test: NVS_ENZ_hCASP8: NovaScreen (NVS) Enzymatic Assay for human Caspase 8 (CASP8) (AID 2283146)
# Method: NVS_ENZ_hCASP8 is a biochemical, single-readout assay that uses extracted gene-proteins from E. coli in a cell-free assay. Measurements were taken 1 hour after chemical dosing in a 96-well plate.NVS_ENZ_hCASP8 is one of one assay component(s) measured or calculated from the NVS_ENZ_hCASP8 assay. It is designed to make measurements of enzyme activity, a form of enzyme reporter, as detected with fluorescence intensity signals by Fluorescence technology.Data from the assay component NVS_ENZ_hCASP8 was analyzed into 1 assay endpoint. This assay endpoint, NVS_ENZ_hCASP8, was analyzed in the positive analysis fitting direction relative to DMSO as the negative control and baseline of activity. Using a type of enzyme reporter, loss-of-signal activity can be used to understand changes in the enzymatic activity as they relate to the gene CASP8. Furthermore, this assay endpoint can be referred to as a primary readout, because this assay has produced multiple assay endpoints where this one serves a enzymatic activity function. To generalize the intended target to other relatable targets, this assay endpoint is annotated to the protease intended target family, where the subfamily is cysteine protease.
# Binding assays used specific radioligands (tritiated, iodinated) with non-radioactive competitive displacement ligands in agonist or antagonist protocols (as indicated) and various reference compounds and inhibitors to titrate specific binding to receptors and transporters. Most enzyme assays (CYPs, kinases, phosphatases, proteases, HDACs) used recombinant protein and specific substrates (fluorescence mostly, some colorimetric and radioactive) and inhibitors, followed by a biochemical separation of substrate and product. All assays for the biochemical HTS were initially run in duplicate at a single concentration (10 uM for CYP450 assays and 25 uM for all others). […] Each assay was run with positive and negative controls, and concurrent controls on every plate. The follow-up (secondary) screen tested active chemical-pairs in concentration series, as well as a few additional assays not tested in the primary screen, some selected negative inactives, and several cases re-run in the concentration series for confirmatory purposes.
# Chain of human Caspase 8 (CASP8), CASP8 (gene 841) (Q14790 whole entry, looked up): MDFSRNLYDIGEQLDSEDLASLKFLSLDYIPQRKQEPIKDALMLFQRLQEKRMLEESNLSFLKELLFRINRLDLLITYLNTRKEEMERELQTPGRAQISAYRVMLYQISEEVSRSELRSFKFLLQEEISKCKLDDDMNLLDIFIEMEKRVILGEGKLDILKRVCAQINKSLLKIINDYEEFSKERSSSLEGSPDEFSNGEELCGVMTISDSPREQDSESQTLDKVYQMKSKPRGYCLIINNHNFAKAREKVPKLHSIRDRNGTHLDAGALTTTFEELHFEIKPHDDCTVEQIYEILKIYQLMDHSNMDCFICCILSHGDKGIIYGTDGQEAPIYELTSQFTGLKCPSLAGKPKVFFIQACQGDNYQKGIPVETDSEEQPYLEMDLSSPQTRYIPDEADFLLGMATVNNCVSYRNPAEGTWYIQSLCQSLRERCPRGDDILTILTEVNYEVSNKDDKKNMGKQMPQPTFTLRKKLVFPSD
row,SMILES,outcome
1,CCNc1ccccc1,inactive
2,COCCOCCOCCOC,inactive
3,CC(C)CCO,inactive
4,Cc1ccc(C)c(O)c1,inactive

# Molecular target: human Casein Kinase 1-delta (CK1D), CSNK1D (gene 1453) (UniProt P48730)
# Sequence (P48730 whole entry, looked up): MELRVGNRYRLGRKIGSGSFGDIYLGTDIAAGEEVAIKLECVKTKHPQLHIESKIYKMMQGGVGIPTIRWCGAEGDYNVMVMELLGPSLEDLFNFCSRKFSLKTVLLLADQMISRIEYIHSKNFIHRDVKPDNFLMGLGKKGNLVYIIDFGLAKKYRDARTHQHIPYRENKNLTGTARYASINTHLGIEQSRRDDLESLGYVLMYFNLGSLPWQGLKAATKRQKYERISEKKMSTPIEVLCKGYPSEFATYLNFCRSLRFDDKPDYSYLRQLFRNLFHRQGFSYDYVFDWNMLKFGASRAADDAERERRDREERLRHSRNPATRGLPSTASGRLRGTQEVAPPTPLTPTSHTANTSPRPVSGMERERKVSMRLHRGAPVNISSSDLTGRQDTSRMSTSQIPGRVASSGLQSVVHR
# Test: NVS_ENZ_hCK1D: NovaScreen (NVS) Enzymatic Assay for human Casein Kinase 1-delta (CK1D) (AID 2283148)
# How it was run: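 Recombinant human CK1-delta, cell-free; fluorescent substrate with electrophoretic mobility-shift separation of product, read 1 h after dosing. Single 25 uM duplicate screen, then concentration-response up to 50 uM; loss of signal vs DMSO.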
SMILES,AC50,outcome
Cn1c(=O)cc(Oc2ccc(F)cc2F)c2cnc(NCC(C)(C)O)nc21,0.0119 µM (active),–
O=C(O)c1cccc(N(Cc2cccnc2)c2ccc(OC(F)F)c(OC(F)F)c2)c1,10.9 µM (active),–
CN(C)c1ccc(N=NS(=O)(=O)O)cc1,–,inactive
C1=CCCC=CCCC=CCC1,–,inactive
O=C(O)CCN(C1(C(=O)NO)CCCC1)S(=O)(=O)c1ccc(Oc2ccc(F)cc2)cc1,–,inactive
CCOC(=O)COc1ccc2c(c1)CC(NCC(O)c1cccc(Cl)c1)CC2 (stereo unspecified),–,inactive
COc1ccc(/C=C/S(=O)(=O)NC(=O)c2ccc(C)cc2Cl)cc1,30.5 µM (active),–
Cn1c(=O)c2c(ncn2C)n(C)c1=O,–,inactive
COc1ccc2sc(C(=O)Nc3nnn[nH]3)c(OC(C)C)c2c1,0.385 µM (active),–
Cc1[nH]cnc1C[C@H]1CCc2c(C)c3ccccc3n2C1=O,13.9 µM (active),–

# Molecular target: human Colony Stimulating Factor 1 Receptor (CSF1R), CSF1R (gene 1436) (UniProt P07333)
# Sequence (P07333 whole entry, looked up): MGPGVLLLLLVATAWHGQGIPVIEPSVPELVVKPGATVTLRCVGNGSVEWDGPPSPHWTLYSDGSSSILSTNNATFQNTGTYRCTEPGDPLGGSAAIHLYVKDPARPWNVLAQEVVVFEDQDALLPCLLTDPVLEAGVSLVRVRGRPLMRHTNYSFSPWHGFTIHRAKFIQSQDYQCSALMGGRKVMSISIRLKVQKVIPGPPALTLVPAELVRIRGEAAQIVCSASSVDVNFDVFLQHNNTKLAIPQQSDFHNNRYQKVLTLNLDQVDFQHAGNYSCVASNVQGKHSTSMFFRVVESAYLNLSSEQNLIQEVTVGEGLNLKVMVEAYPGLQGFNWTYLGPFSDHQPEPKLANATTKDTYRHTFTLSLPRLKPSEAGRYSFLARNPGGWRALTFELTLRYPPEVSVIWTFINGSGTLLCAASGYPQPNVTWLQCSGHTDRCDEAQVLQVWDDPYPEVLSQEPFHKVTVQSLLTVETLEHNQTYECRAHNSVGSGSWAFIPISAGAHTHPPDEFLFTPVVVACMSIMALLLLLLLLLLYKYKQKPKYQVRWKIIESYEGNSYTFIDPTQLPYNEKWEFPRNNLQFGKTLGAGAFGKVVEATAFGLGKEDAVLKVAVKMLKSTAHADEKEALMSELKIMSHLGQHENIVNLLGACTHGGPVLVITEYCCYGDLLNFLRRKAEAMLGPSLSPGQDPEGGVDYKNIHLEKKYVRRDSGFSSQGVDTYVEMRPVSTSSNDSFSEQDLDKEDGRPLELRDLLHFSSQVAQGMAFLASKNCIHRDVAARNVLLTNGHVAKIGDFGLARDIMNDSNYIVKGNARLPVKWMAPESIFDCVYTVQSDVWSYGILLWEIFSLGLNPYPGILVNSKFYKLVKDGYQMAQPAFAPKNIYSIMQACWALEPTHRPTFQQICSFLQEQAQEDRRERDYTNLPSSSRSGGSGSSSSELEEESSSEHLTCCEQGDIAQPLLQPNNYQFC
# Test: NVS_ENZ_hCSF1R: NovaScreen (NVS) Enzymatic Assay for human Colony Stimulating Factor 1 Receptor (CSF1R) (AID 2283150)
# How it was run: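 Compounds screened in duplicate at 25 uM, then concentration-response (top 50 uM) for those passing threshold such as 30% inhibition; recombinant CSF1R activity measured 1 h post-dosing via fluorescent substrate/product mobility-shift separation, loss of signal versus DMSO.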
SMILES,AC50,outcome
CNS(=O)(=O)c1cc(C(=O)N2CCC(CCN3C4CCC3CC(n3c(C)nc5ccccc53)C4)(c3cccc(F)c3)CC2)c(Cl)cc1F (stereo unspecified),39.1 µM (active),–
COCCOc1cc2cc(C(=O)NC3CCN(C(C)C)CC3)n(CC(=O)Nc3ccc(Cl)cn3)c2cn1,–,inactive
CN(C)c1ccc(N=NS(=O)(=O)O)cc1,–,inactive
COc1ccc(-n2nc(C(F)F)cc2-c2ccc(S(C)=O)cc2)cc1 (stereo unspecified),–,inactive
CCN(C(=O)c1cc(C)cc(OC[C@H](C)Nc2ccncc2)c1)C(C)C,–,inactive
COc1ccc2sc(C(=O)Nc3nnn[nH]3)c(OC(C)C)c2c1,–,inactive
C[C@](N)(Cc1ccc(O)c(O)c1)C(=O)O,–,inactive
